Among the data in PubChem BioAssay AID1220 (Sanford-Burnham Center for Chemical Genomics, 2008) are inhibition values, retold here.

Molecules are shown by their SMILES. Screen size: about 190,000 compounds; about 1,300 (0.68%) were called active. Rule as the data show it: active = inhibition above about 50%; inactive = the rest. Only a selection was taken, and actives are over-represented in it overall.

Chain of Mannose-6-phosphate isomerase (Homo sapiens) (P34949 whole entry, looked up): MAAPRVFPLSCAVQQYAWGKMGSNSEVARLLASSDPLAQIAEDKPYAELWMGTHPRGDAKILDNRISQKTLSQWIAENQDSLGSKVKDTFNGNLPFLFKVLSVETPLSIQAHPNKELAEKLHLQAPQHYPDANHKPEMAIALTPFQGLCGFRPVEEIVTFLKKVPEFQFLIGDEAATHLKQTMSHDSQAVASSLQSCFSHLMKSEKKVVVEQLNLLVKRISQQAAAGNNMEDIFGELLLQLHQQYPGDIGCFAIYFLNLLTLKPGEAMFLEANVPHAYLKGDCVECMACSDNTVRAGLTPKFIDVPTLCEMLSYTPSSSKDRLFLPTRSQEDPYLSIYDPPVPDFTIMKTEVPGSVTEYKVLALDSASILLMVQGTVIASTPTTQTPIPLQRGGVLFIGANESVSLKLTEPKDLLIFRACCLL

This assay has as its target Mannose-6-phosphate isomerase (Homo sapiens) (UniProt P34949). In words: human PMI inhibitors, high substrate, primary screen, biochemical, fluorescence intensity, high mannose 6-phosphate (AID 1220). The following applies: recombinant PMI enzyme, coupled fluorescence intensity; at 20 µM; stronger effect = higher value.
Broadly, the inhibition is the relative decrease from the control value, in per cent. For `CC(=O)C1=C(C)OC(N)=C(C#N)C1c1ccco1` (configuration not stated), the inhibition was 10.4% (inactive).

Turning to `CN(C)S(=O)(=O)c1cccc(NC(=O)c2ccc(N3CCOCC3)c([N+](=O)[O-])c2)c1`, the inhibition is 8.9% (inactive).

`S=C(Nc1ccccc1Cl)N1CCCC1`: the inhibition is 13.6% (inactive).

Regarding `Cc1ccc(CC2CC(=O)N(c3ccncc3)C2=O)cc1` (configuration not stated), the inhibition is 1.2% (inactive).

In the case of `O=C(Nc1ccccc1)c1ccc(NCCN2CCOCC2)c(S(=O)(=O)N2CCOCC2)c1`, the inhibition was 1.4% (inactive).

Consider `Cc1ccc(NC(=O)CSc2nc(N)c(-c3ccccc3)c(=O)[nH]2)cc1Cl`, for which the inhibition was -0.7% (inactive).

As for `COc1c(Cl)cc(C(=O)Nc2ccccc2C(=O)O)cc1Cl`, the inhibition is 0.7% (inactive).

For the compound `O=C(NCc1ccccc1)C1=C[C@@H](c2ccc(Br)cc2)C[C@@H](OCCCCO)O1`, the inhibition is 60.5% (active).

Take `CCc1ccc2c(c1)c1nc(C)sc1n2CC(=O)OC`: the inhibition was 5.8% (inactive).

As for `COc1ccc(C(=O)Nc2nc3c(s2)Cc2cc(OC)ccc2-3)cc1`, the inhibition is 26.8% (inactive).

Consider `O=C(COC(=O)COc1ccccc1)Nc1ccccc1OC(F)F`, for which the inhibition is -0.8% (inactive).

On to `Cc1cc(C)cc(NC(=S)Nc2cccc3cnccc23)c1`, for which the inhibition is 59.3% (active).

`CCOC(=O)N1CCN(S(=O)(=O)c2ccc(C(=O)Nc3ccc4c(c3)C(=O)NC4=O)cc2)CC1`: the inhibition is 14.7% (inactive).

Take `Cc1csc(NC(=O)c2ccccc2[N+](=O)[O-])n1`: the inhibition was -6.4% (inactive).

`CCN(CC)S(=O)(=O)c1cccc(C(=O)N/N=C/c2cc(OC)c(O)c(OC)c2)c1`: the inhibition was 15.5% (inactive).

For `Cc1ccc(NS(=O)(=O)Cc2ccccc2)nc1`, the inhibition was 16.5% (inactive).

For the compound `CCOC(=O)Cc1csc(SCC(=O)NC2CCCCC2)n1`, the inhibition is -6% (inactive).

For `Cc1cc(F)ccc1NCc1ccccc1[N+](=O)[O-]`, the inhibition is 70% (active).

For the compound `Cc1c(/C=N/Nc2ccc(F)cc2)c(O)n(C)c(=O)c1C#N`, the inhibition was -7% (inactive).

As to `CCCCOC(=O)c1ccc(Nc2ccc([N+](=O)[O-])cn2)cc1`, the inhibition was -10.3% (inactive).

For `Cc1sc(NC(=O)CCCC(=O)O)c(C(N)=O)c1-c1ccccc1`, the inhibition is -5.5% (inactive).

For the compound `COc1ccccc1NC(=O)c1ccc(-c2ccccc2F)o1`, the inhibition is -0.4% (inactive).

Consider `CCOc1c(O)ccc(C2NC(=O)NC(C)=C2C(=O)OC)c1[N+](=O)[O-]` (configuration not stated), for which the inhibition is 50.9% (active).

Turning to `COC(=O)c1ccccc1NC1=C/C(=N\S(=O)(=O)c2cccs2)c2ccccc2C1=O`, the inhibition was -25.4% (inactive).

On to `O=c1c(N2CCOCC2)nsnc1N1CCOCC1`, for which the inhibition was 53.3% (active).

As to `CC(C)c1ccccc1NC(=O)COC(=O)CNC(=O)c1ccc(Br)cc1`, the inhibition is 4.8% (inactive).

As for `CC(=O)Nc1c([N+](=O)[O-])cc2[nH]c(=O)[nH]c2c1[N+](=O)[O-]`, the inhibition was 56.9% (active).

For the compound `C=CCNC(=S)Nc1cccc2ccccc12`, the inhibition was 14.3% (inactive).

As to `CC(C)C(c1nnnn1Cc1ccc(F)cc1)N1CCSCC1` (configuration not stated), the inhibition was 4.6% (inactive).

In the case of `COC(=O)CP(=O)(c1ccccc1)c1ccccc1`, the inhibition was -5.8% (inactive).

Turning to `CCOc1cc(C(=O)N2CCN(c3ccc(C(C)=O)cc3)CC2)cc(OCC)c1OCC`, the inhibition is 6.8% (inactive).

In the case of `O=[N+]([O-])c1cc(-c2n[nH]c(-c3ccccc3)n2)cc([N+](=O)[O-])c1`, the inhibition is -4.6% (inactive).

For `CC1=C(C(=O)Nc2ccccc2)C(c2cccs2)NC(=O)N1` (configuration not stated), the inhibition was -0.7% (inactive).

Turning to `CC(=O)NC(c1ccc([N+](=O)[O-])cc1)c1c(O)ccc2ccccc12` (configuration not stated), the inhibition was 34.2% (inactive).

In the case of `[O-]/C(=C(\C(=S)Nc1cccc2ccccc12)[n+]1ccccc1)c1cccs1`, the inhibition is 65.7% (active).

For the compound `COc1cc(OC)cc(C(=O)NNC(=S)NCc2ccco2)c1`, the inhibition was -10.1% (inactive).

On to `Cn1cnnc1SC/C(O)=C(\C#N)c1nc2ccccc2[nH]1`, for which the inhibition was 0.7% (inactive).

Consider `CC(=O)c1cccc(N(C(=O)CNC(=O)c2ccco2)C(C(=O)NCc2ccco2)c2ccccc2)c1` (configuration not stated), for which the inhibition was -1.4% (inactive).

Regarding `O=C(CCc1ccc(S(=O)(=O)NCCc2ccccc2)cc1)Nc1ccc2c(c1)OCCO2`, the inhibition was -3.2% (inactive).

For `COC(=O)C1=C(C)N(CCc2ccc(OC)c(OC)c2)C(=O)C1`, the inhibition was -10.6% (inactive).

With `O=C(OCc1c(F)cccc1Cl)c1cnccn1`, the inhibition is 11.3% (inactive).

Take `O=C(COC(=O)c1cc(S(=O)(=O)N2CCOCC2)cs1)c1ccccc1`: the inhibition was 11.5% (inactive).

`CSc1ccc(C2NC(=O)c3c(sc4c3CCN(C)C4)N2)cc1` (configuration not stated): the inhibition is 17% (inactive).

With `Fc1ccc(CN2CCCCCCC2)cc1`, the inhibition was -6.8% (inactive).

Regarding `C=CCc1cccc(C=Nc2ccc(Br)cc2)c1O`, the inhibition is -8.2% (inactive).

With `Cn1nnnc1SCCNCc1ccc(Cl)cc1`, the inhibition is 3.8% (inactive).

`Cc1[nH][nH]c(=O)c1C(c1c(C)[nH][nH]c1=O)c1cn(Cc2ccc(F)cc2)c2ccccc12`: the inhibition is 57.2% (active).

Take `CCOC(=O)c1c2c3c(cccc3[nH]c1=O)C(=O)c1ccccc1-2`: the inhibition is -30.6% (inactive).

As to `Cc1nc([N+](=O)[O-])nn1C12CC3CC(CC(Cl)(C3)C1)C2`, the inhibition was -2.6% (inactive).

For the compound `Oc1oc(-c2cccc3ccccc23)nc1/C=N/c1nccs1`, the inhibition is 9.5% (inactive).

With `CC1(C)CC(=O)C(N=Nc2cc(Cl)c(Cl)c(Cl)c2)=C(O)C1`, the inhibition was -3.4% (inactive).

Regarding `COC1=C(OC)C(=O)C(CCCCCCCCCCO)=C(C)C1=O`, the inhibition was 78.2% (active).

As for `N#CC1=C(N)Oc2cc(O)c(C=Nc3ccccc3)cc2C1c1ccccc1` (configuration not stated), the inhibition is -4% (inactive).

Take `Cc1ccc(-n2c(C)cc(C(=O)COc3cccnc3[N+](=O)[O-])c2C)cc1`: the inhibition is 54.5% (active).

As for `Cc1cccc(-c2n[nH]c(=S)n2C)c1`, the inhibition was -8.8% (inactive).

On to `Cc1cccc(N2C(=O)CC(N3CCOCC3)C2=O)c1` (configuration not stated), for which the inhibition is -1.5% (inactive).

As to `COc1cc2cnc(Cl)nc2cc1OC`, the inhibition is 54.8% (active).

On to `O=C(/C=C/c1ccco1)Nc1nc(-c2ccccn2)cs1`, for which the inhibition was 25.9% (inactive).

As to `COc1ccccc1N1CCN(C2=Nc3cccc4cccc2c34)CC1`, the inhibition is 27.3% (inactive).

For the compound `CC(=O)Nc1ccc(N(C(=O)CNC(=O)c2ccco2)C(C(=O)NCC2CCCO2)c2ccccc2)cc1` (configuration not stated), the inhibition was -1.6% (inactive).

As for `COc1ccccc1Sc1nc(-c2ccccn2)ncc1OC`, the inhibition was -3.1% (inactive).

With `O=C(NC(c1ccccc1)c1cc(Cl)c2cccnc2c1O)c1cccnc1` (configuration not stated), the inhibition was 23.4% (inactive).

Regarding `Cc1ccc(C)c(NC(=S)/C(=C(\[O-])c2ccc(Cl)s2)[n+]2ccccc2)c1`, the inhibition is 26.5% (inactive).

With `COc1ccc(CNC(=S)Nc2cccc(C)c2)cc1`, the inhibition is 7.5% (inactive).

Take `C=CCc1cccc(/C=N/NC(=O)CNc2cccc3ccccc23)c1O`: the inhibition was 55.2% (active).

Consider `CCCC1C2CN(C(C)=O)CC=C2C(C#N)=C(N)C1(C#N)C#N` (configuration not stated), for which the inhibition is -10.2% (inactive).

In the case of `N#Cc1c(NC(=O)CSc2nnc(-c3ccccc3)o2)sc2c1CCCC2`, the inhibition is 4.2% (inactive).

As for `COc1cc2c(cc1NC(=O)CSc1cccc[n+]1[O-])oc1ccccc12`, the inhibition is -6.2% (inactive).

With `COc1cc(OC)c(-c2nnc3n(CCc4ccccc4)c(=O)c4ccccc4n23)cc1OC`, the inhibition is 10.4% (inactive).

As to `Oc1cc2c(cc1C(c1ccc(Cl)c(Cl)c1)N1CCCC1)OCO2` (configuration not stated), the inhibition is 59.9% (active).

With `CCc1ccccc1OCc1nc2ccc(S(=O)(=O)N3CCOCC3)cc2[nH]1`, the inhibition was 9.5% (inactive).

In the case of `Cc1cc(NC(=O)C2CC2)ncc1NC(=O)C12CC3CC(CC(C3)C1)C2`, the inhibition is 5.3% (inactive).

Turning to `COC(=O)C1=C(C)N(C)C(=O)NC1c1cc2c(cc1[N+](=O)[O-])OCO2` (configuration not stated), the inhibition was 42.7% (inactive).

Consider `CCc1ccc(NC(=O)NCCN2CCc3ccccc3C2)cc1`, for which the inhibition is -6.5% (inactive).

On to `O=C(CCc1c[nH]c2ccccc12)NCc1ccco1`, for which the inhibition is -5.8% (inactive).

As for `CC1(C)CC(=O)C(C=Nc2cccnc2/N=C/C2=C(O)CC(C)(C)CC2=O)=C(O)C1`, the inhibition was 58.8% (active).

On to `CCOC(=O)N/N=C/c1ccc(N(CC)CC)cc1O`, for which the inhibition was 53.3% (active).

Consider `CCN(CC)CCCNC1=C(Cl)C(=O)c2ccccc2C1=O`, for which the inhibition was 58.1% (active).

Consider `CCc1c(C)c(C#N)c2nc3ccccc3n2c1NCc1ccco1`, for which the inhibition is -6.6% (inactive).

As for `COc1ccc(C2SCC(=O)N2c2c(C)n(C)n(-c3ccccc3)c2=O)cc1OC` (configuration not stated), the inhibition was -1.7% (inactive).

Take `Cc1nc2ccc(NC(=S)NCCCO)cc2nc1C`: the inhibition is -2.9% (inactive).

On to `O=C(CCN1CCOCC1)c1ccccc1`, for which the inhibition is -3.1% (inactive).

For the compound `Cc1ccc(OCC(=O)N/N=C\c2cn(Cc3ccccc3)c3ccccc23)cc1C`, the inhibition was 2.4% (inactive).

For `FC(F)(F)c1cccc(NC(=S)NC(c2ccccc2)c2ccccc2)c1`, the inhibition was -5.4% (inactive).

On to `CO[C@H]1C=CO[C@@]2(C)Oc3c(C)c(O)c4c(O)c(c(C=NN5CCN(C6CCCC6)CC5)c(O)c4c3C2=O)NC(=O)C(C)=CC=C[C@H](C)[C@H](O)[C@@H](C)[C@@H](O)[C@@H](C)[C@H](OC(C)=O)[C@@H]1C`, for which the inhibition is 73.8% (active).

As for `Cc1cccc(NC(=O)c2ccoc2C)n1`, the inhibition was 9.2% (inactive).

`Oc1ccc2ccccc2c1C=Nc1ccc(N2CCOCC2)cc1`: the inhibition was 29% (inactive).

For the compound `O=C(N/N=C/C(Br)=C/c1ccccc1)C1CC1`, the inhibition is 14.3% (inactive).

As for `O=C(NCc1ccccc1)C1=C[C@H](c2ccc3c(c2)OCO3)C[C@H](OCCCCO)O1`, the inhibition was 64.5% (active).

`CCc1ccc2c(c1)C(c1cccs1)=NNC(c1cccnc1)=N2`: the inhibition was 3.3% (inactive).

As for `O=C(NC1C=CS(=O)(=O)C1)c1ccccc1` (configuration not stated), the inhibition is 5.8% (inactive).

In the case of `O=Cc1ccc(-n2cc(C=O)c3ccccc32)cc1`, the inhibition is -5.3% (inactive).

Turning to `CN(C)/C=C/C(=O)c1cc(N2CCOCC2)ccc1[N+](=O)[O-]`, the inhibition is 55.9% (active).

`COc1cc(CNCC2CCCO2)ccc1OCC(N)=O` (configuration not stated): the inhibition was -5.5% (inactive).

As for `O=C(NC(=S)Nc1ccccc1N1CCOCC1)c1sc2ccccc2c1Cl`, the inhibition is 7.5% (inactive).

With `COc1ccc(/C=N/Nc2nc(N3CCCC3)nc(N3CCCC3)n2)c(OC)c1OC`, the inhibition was 4% (inactive).

As for `Cc1c(Cc2ccc3c(c2)OCO3)sc(NC(=O)c2ccccc2)c1C(N)=O`, the inhibition is 2.7% (inactive).
